Measured values reported in PubChem BioAssay AID588855 (National Center for Advancing Translational Sciences (NCATS), 2011).
The campaign covered roughly 410,000 compounds. About 5,000 (1.2%) were called active. Another 13% or so got no clear call; they are omitted. Calls come from the whole dose curve; as a rule, active = well fitted inhibition curve with a large enough effect; inconclusive = small, poorly fitted or top-dose-only effect; inactive = no such curve, though single readings can be large or run the other way. The full list was thinned out, with actives kept by preference.

Test: qHTS for Inhibitors of TGF-b; note: nearly all actives have a fitted effect of over 65% in size
Conditions: HepG2 CAGA-GFP TGF-b/SMAD3 reporter, GFP fluorescence, 18 h, TGF-beta stimulated, 500 pg/mL final; series mostly up to 46.1 µM; activity, negative = inhibition: at the top concentration
Procedure, shortened: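 Inhibition of TGF-beta-driven CAGA-GFP reporter expression in HEPG2 cells is measured by cellular GFP fluorescence after 18 h stimulation with 500 pg/mL recombinant TGF-beta in 1% FBS medium at 37 degrees C.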
% is set by controls: 0 for no effect and ±100 for the full control effect; potency is the fitted concentration of half-maximal effect.

activity, negative = inhibition, inactive:
O=C(O)C1CCN(c2ccc([N+](=O)[O-])cc2[N+](=O)[O-])CC1 34.7%
CCNC(=O)c1cc2n(n1)CCCN(Cc1ccc(C)cc1)C2=O -2.45%
Cc1cccc([C@@H]2[C@@H]3C(=O)N(Cc4ccccc4)C(=O)[C@@H]3[C@]3(C)C(=O)N(c4ccc(Br)cc4)C(=O)N23)c1 -6.57%
CCOc1c(Nc2cccc(Cl)c2)c(=O)c1=O 0.843%
COC(=O)c1c(NC(=O)c2cc(=O)c3c(C)cc(C)cc3o2)sc2c1CCCC2 5.83%
CN(NS(=O)(=O)c1cccs1)c1ncc(C(F)(F)F)cc1Cl -13%
CCn1cc(C(=O)N2CCN(c3cc(Cl)ccc3C)CC2)c(=O)c2cc(S(=O)(=O)N3CCCC3)ccc21 -8.29%
O=C(Nc1ccc(Cl)cn1)c1ccccc1-c1ccccc1 -1.56%
CN(CC(=O)Nc1ccccc1C(F)(F)F)C(=O)Cc1ccccc1F -1.45%
CCN(C(=O)Cn1cc(S(=O)(=O)N2CCN(c3ccccc3F)CC2)c2ccccc2c1=O)c1ccc(C)c(C)c1 -16.8%
Oc1c(C(c2ccccc2Cl)N2CCOCC2)sc2nc(-c3ccco3)nn12 (centres undefined) -0.624%
CN1C[C@@H](CO)O[C@@H](n2cnc3c(N4CCN(CCO)CC4)ncnc32)C1 27.1%
COc1ccccc1NC(=O)c1oc2ccccc2c1NC(=O)C(C)C -0.0648%
O=C(Nc1cc(C(F)(F)F)ccc1Cl)c1ccc2c(c1)CCN2S(=O)(=O)c1ccccc1 -3.22%
Oc1ccc(N2CCN(C(=S)NCc3ccccc3)CC2)cc1 -0.832%
Cc1ccc(NC(=O)C2CCCN2S(=O)(=O)c2cccc3cccnc23)c(C)c1 (centres undefined) -4.43%
COc1ccc(CC(=O)NCCc2sc3nc(-c4ccc(OC)cc4)nn3c2C)cc1 -12%
Cc1c(CNC(C)c2ccccc2)c(C(=O)O)c(C)n1Cc1c(F)cccc1Cl (centres undefined) 1.13%
CCN(CC)S(=O)(=O)c1ccc(N2CCOCC2)c(NC(=O)c2ccc(=O)n(C)n2)c1 2.21%
O=C(Nc1nnc(S(=O)(=O)N2CCOCC2)s1)c1cccc(Br)c1 -20.5%
Cc1ccc(-c2cn3c(n2)sc2cc(C(=O)NCCCc4ccccc4)ccc23)cc1 19.4%
COc1cccc(CNC(=O)C(NS(=O)(=O)c2ccc3nc(C)sc3c2)C(C)C)c1 (centres undefined) -0.357%
COc1ccccc1C1C(C(=O)N2CCCCC2)=C(C)Nc2nc3ccccc3n21 (centres undefined) -3.85%
CCC(=O)Nc1ccc(C)cc1-c1nc2ccccc2n(Cc2ccccc2)c1=O -5.27%
Cc1nc2sc(C)c(C)n2c(=O)c1S(=O)(=O)NCCc1ccc(Cl)cc1 -6.27%
COc1ccccc1-n1nnnc1SCC(=O)NC(=O)Cc1ccccc1 -4.63%
COc1ccc(NC(=O)CSc2nc3ncccc3[nH]2)c(OC)c1 11.2%
O=[N+]([O-])c1cc(S(=O)(=O)N2CCCC2)ccc1NN=C1CCCC1 -8.61%
C(=Nc1ccc(/C=C/c2ccnc3ccccc23)cc1)c1cc2c3c(c1)CCCN3CCC2 2.32%
CCc1nn(CC(=O)Nc2cc(C)cc(C)c2)c(=O)c2cc3sccc3n12 0.509%
CCOc1ccc(CNC(=O)CCc2c(C)nn(-c3ccc(N4CCCCC4)nn3)c2C)cc1 -29.5%
O=C(Nc1nc2ccc(F)cc2s1)c1nc(SCc2ccccc2F)ncc1Cl -1.74%
COc1cc(OC)c(NC(=O)c2cnc(N3CCCC3)nc2C)cc1Cl -12.2%
CC(C)CCNC(=O)CSc1nc2ccccc2nc1Cc1ccc(Cl)cc1 28.6%
Cc1ccc(CCNC(=O)Cn2c(-c3cccs3)cc3cc(F)ccc32)cc1 -3.68%
Cc1cccc(N2CCN(C(=O)Cn3ncc4c5ccccc5n(C)c4c3=O)CC2C)c1 (centres undefined) 13.2%
Cn1c(=O)n(C)c2cc(C(=O)Nc3ccc(Br)cc3)ccc21 -1.4%
COc1ccc(CCNC(=O)COC(=O)Cc2cc(OC)c(OC)c(OC)c2)cc1 -3.46%
COc1cc(CN(C(=O)c2ccccc2Br)c2ccccn2)cc(OC)c1OC -7.28%
CCc1nn(CCCC(=O)NCc2ccccc2OC)c(=O)c2cc3occc3n12 -7.43%
CCc1ccc(NC(=O)N2CCN(C(=O)c3nsc4ccccc34)CC2)cc1 0%
Cc1ccc(C)c(Cn2c(CCCNC(=O)C3CCCCC3)nc3ccccc32)c1 -5.37%
O=C(N/N=C\c1cccnc1)c1cc(-c2ccccc2)nc2c(Cl)cccc12 0%
O=C(NCc1cn2ccsc2n1)Nc1cccc(Cl)c1 5.96%
Cc1cc(C)cc(-n2c(SCC(=O)NCC3CCCO3)nc3c([nH]c4ccccc43)c2=O)c1 (centres undefined) 2.07%
Cc1nnsc1C(=O)N/N=C/c1cccc(C(F)(F)F)c1 6.29%
Cc1cccc(C)c1-n1ncc(C(=O)NCCCN2CCCCC2)c1C1CCN(C(=O)OC(C)(C)C)CC1 -1.79%
C[C@]12c3[nH]c4ccc(Cl)cc4c3CCN1C(=O)[C@@H](CC(=O)NCCCn1ccnc1)C[C@@H]2C(=O)N1CCOCC1 -17.1%
Cc1ccc(N2CCN(S(=O)(=O)c3ccc(F)cc3)CC2)c(C)c1 -8.07%
O=C(Cc1coc2ccc3ccccc3c12)NCc1cccs1 -13%
Cc1ccc(-c2nc3cccc(C)n3c2Nc2ccc3c(c2)OCCO3)cc1 8.92%
CCN(C(=O)CN1C(=O)/C(=C/c2ccc(F)cc2)SC1=S)C1CCS(=O)(=O)C1 (centres undefined) -28.5%
CCOCCc1nn2c(=O)cc(COC(=O)CNC(=O)c3ccc(C(C)(C)C)cc3)nc2s1 -31.7%
Cc1cc2c(C)nc(N/N=C/c3ccccc3)nc2o1 1.98%
CCOC(=O)c1c(S(=O)(=O)N2CCCC(C(=O)NCc3cccc(C)c3)C2)c(C)n(C)c1C (centres undefined) -37.3%
CCOc1ccc(-c2nonc2NC(=O)c2oc3ccc(C)cc3c2C)cc1OCC 13%
CCOC(=O)c1[nH]c2ccccc2c1N=C(C)N(CC)CC -13.3%
COc1ccc(-c2cc(NC=O)c3ncc(-c4ccccc4)n3c2)cc1OC -7.58%
O=C(NCCc1ccc(Cl)cc1)c1ccc2nc(CCc3ccccc3)oc2c1 9.09%
COc1ccc(C(=O)NCCNc2ccc([N+](=O)[O-])cn2)cc1 1.81%
COc1ccccc1CNS(=O)(=O)c1ccc2c(c1)NC(=O)CS2 -3.83%
COc1ccc(-c2nc3c4ccccc4n(CC(=O)Nc4ccc(C(C)=O)cc4)c(=O)n3n2)cc1 -19%
CCN(C(=O)Cn1cnc2sc(C)c(S(=O)(=O)N3CCN(c4ncccn4)CC3)c2c1=O)c1ccccc1F -10.9%
Brc1cccc(-c2nnn3c2nc(NC2CCCCC2)c2ccccc23)c1 -8.48%
CCOCCn1ccc2c(OCC(=O)NCc3ccc(C)cc3)cccc2c1=O -0.375%
Cc1onc(C(=O)NN)c1C(=O)N1CCN(C(c2ccccc2)c2ccccc2)CC1 3.15%
O=S(=O)(NCc1ccccn1)c1ccc(Br)s1 14.4%
O=C(CCn1ccc2cc(S(=O)(=O)N3CCCC3)ccc21)NCc1cccc(Cl)c1 -17.6%
CCc1ccc(NC(=O)c2cc(S(=O)(=O)N3CCCC(C)C3)cn2C)cc1 (centres undefined) -6.75%
Cc1cccc(Cn2c(CN3CCC(C(=O)NCc4ccccc4Cl)CC3)cc3ccccc32)c1 -8.43%
COc1ccc(N2C(=O)CSC23C(=O)N(Cc2cccc(F)c2)c2ccccc23)cc1Cl (centres undefined) 0.856%
Nc1ccc(/C=C/c2ccnc3ccccc23)c([N+](=O)[O-])c1 1.61%
COc1ccccc1NC(=O)CSc1oc(-c2ccco2)nc1S(=O)(=O)c1ccc(Br)cc1 -1.11%
O=C(CSc1ccccc1)Nc1nnc(/C=C/c2ccccc2)s1 4.29%
Cc1ccc(-c2nc(S(=O)(=O)c3ccc(C)cc3)c(N3CCCCCC3)o2)cc1 9.54%
O=C(CCSCc1cccc(F)c1)NCc1ccccc1 -6.59%
CCC1=Nc2cc(C(=O)NCC(C)c3ccccc3)ccc2Sc2ccc(C)cc21 (centres undefined) 4.45%

Potency, active:
CC1(C)CC(N2CCN(C(c3ccccc3)c3ccccc3)CC2)=CC(=[N+]2CCCCC2)C1 6.31 µM
S=C(NCc1ccc(Cl)cc1)NC12CC3CC(CC(C3)C1)C2 11.2 µM
COc1ccc(-c2onc(C)c2C)cc1S(=O)(=O)NCC1CCN(Cc2cccc(F)c2)CC1 8.91 µM
CCCOc1ccc(C(=O)C(CCC(CNCC)C(=O)c2ccc(OCCC)cc2)CNCC)cc1 (centres undefined) 3.16 µM
O=S(=O)(Nc1cccc2cccnc12)c1cccc2cccnc12 1.78 µM
O=C(NC1=CC(=O)c2ccccc2C1=O)c1ccccc1 10 µM
OCCNc1nc(Nc2ccc(Cl)c(Cl)c2)nc2ccccc12 11.2 µM
Cc1cccc(C)c1NC(=O)C(Cl)C(=O)c1ccccc1 (centres undefined) 11.2 µM
Cc1ccc(S(=O)(=O)Nc2ccc3c(c2)C(=O)N([C@H](C)CO)C[C@@H](C)[C@@H](CN(C)C(=O)Nc2cccc4ccccc24)O3)cc1 11.2 µM
Cc1ccc(-c2nc(CSCC(=O)NC3CCN(Cc4ccccc4)CC3)c(C)o2)cc1 11.2 µM
CCOC(=O)C1=C(N)N(c2ccc(C)cc2)C2=C(C(=O)CCC2)C1c1cccs1 (centres undefined) 11.2 µM
CC1CCc2c(nc3ncnn3c2Nc2ccc(OC(F)(F)F)cc2)C1 (centres undefined) 15.8 µM
Cc1cc(C)cc(NS(=O)(=O)c2ccc(Oc3ncc(C(F)(F)F)cc3Cl)cc2)c1 12.6 µM
CC(=O)c1cccc(-c2cnc3c(NC=O)cc(-c4ccc(N(C)C)cc4)cn23)c1 4.47 µM
Clc1cccc(Cc2c(-c3cccc(Cl)c3)nc3ccc(Cl)cn23)c1 10 µM
Fc1ccc2[nH]c3c(N4CCN(Cc5ccc6c(c5)OCO6)CC4)ncnc3c2c1 17.8 µM
Cc1cccc(NC(=S)NCc2ccc3[nH]c4c(c3c2)CCCC4)c1 25.1 µM
